High-throughput results deposited in PubChem BioAssay by several laboratories.
BoNT A protease: BoNT A light chain protease inhibition; 0.17% of 360,000 active; multiplex microsphere protease substrate cleavage, flow cytometry; AID 588499; inhibition, % at 10 µM
MazEF act: MazEF (E. coli) toxin RNase activation. P0AE70. FAM/BHQ RNA-DNA oligo cleavage fluorescence, 5 h. activation, % at 20 µM. 0.32% of 350,000 active. AID 504720; in the data active means activation above about 50%
Target sequence (P0AE70 whole entry, looked up): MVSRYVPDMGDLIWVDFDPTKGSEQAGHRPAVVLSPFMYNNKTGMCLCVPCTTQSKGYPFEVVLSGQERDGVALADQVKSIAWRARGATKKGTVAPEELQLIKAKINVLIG
BoNT-F LC inh: BoNT F light chain protease inhibition | AID 588497 | 0.22% of 360,000 active | inhibition, % at 10 µM | Multiplex microsphere protease cleavage assay, flow cytometry; in the data active means inhibition above about 35%, passing the limit was not always enough; inconclusive means no clear call, values can overlap the other calls
Bead autofluor: counter-screen for toxin protease inhibitors: compound fluorescence; 3.1% of 360,000 active; AID 624483; compound autofluorescence counterscreen, microsphere flow cytometry; hits give high values; fluorescence intensity (concentration not given with the values); in the data active means fluorescence intensity above about 16000; inconclusive means no clear call, values can overlap the other calls
Anthrax LF prot: anthrax lethal factor protease inhibition. multiplex microsphere protease cleavage assay, LF. inhibition, % at 10 µM. 0.12% of 360,000 active. AID 588501
Of the large screens only hits and unclear results are named; the others gave an inactive call. This is a sample that favours compounds with a hit; in the whole collection about 3.7% have one here. Unless noted, no stated cut-off is given here; in the data, active means inhibition above about 30%; inconclusive means no clear call, values can overlap the other calls; inactive means below that.

CCN(CC)S(=O)(=O)N1CCC(C(=O)NCCN2CCOCC2)CC1	Bead autofluor 22119
CN=c1sc2c(n1C)C(=O)c1ccccc1C2=O	none
COC(=O)c1cc(NC(=O)CC2NCCNC2=O)cc(C(=O)OC)c1 (stereo unspecified)	none
CCOC(=O)CC1NC(=O)c2ccccc21 (stereo unspecified)	none
COCn1c(-c2cccc(Br)c2)nc2ccccc21	BoNT A protease inconclusive, Bead autofluor 19656
O=C(NCc1cccnc1)C1CCN(S(=O)(=O)c2cccs2)CC1	Bead autofluor 23889
COc1cccc(CN2CC(C(=O)NCCCCc3ccccn3)CCC2=O)c1 (stereo unspecified)	none
CN(CC(=O)O)S(=O)(=O)c1ccc(F)cc1	none
Cc1ccc(S(=O)(=O)Oc2ccc(C(c3c(C)[nH][nH]c3=O)c3c(C)[nH][nH]c3=O)cc2)cc1	none
CCn1cc([N+](=O)[O-])c(C(=O)Nc2ccn(Cc3ccccc3F)n2)n1	Bead autofluor 23949
CCOc1ccc(NC(=O)CN(C2CCCCC2)S(C)(=O)=O)cc1	BoNT A protease inconclusive, Bead autofluor 22520
CC(=O)c1cccc(N(CC(=O)Nc2ccccc2C(=O)N2CCCC2)S(C)(=O)=O)c1	none
C/C(=C\c1ccccc1)C(=O)n1nnc2ccccc21	Bead autofluor 17498
CN(C)c1ccc(C2N(C(=O)N3CCOCC3)CCN2S(=O)(=O)c2ccccc2)cc1 (stereo unspecified)	none
CC(=NNC(=S)N1CCCCC1)c1cccc(C)n1	none
O=C(CSc1nnc(CNc2ccc(Cl)cc2)o1)Nc1nc2ccccc2s1	BoNT A protease inconclusive, Bead autofluor 25121
Cc1noc(C)c1CSc1nc2ccccc2c(=O)n1-c1ccc(Cl)cc1	BoNT A protease inconclusive, Bead autofluor 22121
COC(=O)c1c[nH]n2c(=O)cc(C)nc12	Bead autofluor 23157
Cc1ccccc1Cn1c(Cc2ccccc2)nc2ccccc21	BoNT A protease inconclusive, Bead autofluor 24142
O=C(NCc1ccccc1)Oc1cccc(Cl)c1	Bead autofluor 19856
Cc1cc2cc(CNC(=O)c3ccc4c(c3)OCO4)ccc2[nH]1	BoNT A protease 67
COc1ccc(C(=O)Nc2cccc3cccnc23)cc1OC	Bead autofluor 23720
COc1cccc(CC2(CO)CCCN(Cc3cc4ccccc4[nH]3)C2)c1 (stereo unspecified)	none
COc1nc(C)ccc1-c1noc(-c2ccco2)n1	Bead autofluor 20448
O=C1c2ccccc2-c2c1cccc2C(=O)N1CCCCC1	none
Cc1ccc(NCc2nnc(SCC(=O)c3ccc4c(c3)OCCO4)o2)c(C)c1	MazEF act 52.4
CCN(CC)S(=O)(=O)c1ccc(NC(=O)c2ccccc2N(C)S(C)(=O)=O)cc1	BoNT A protease inconclusive, Bead autofluor 21922
O=Cc1ccc(Sc2nnc(-c3ccccc3)o2)c([N+](=O)[O-])c1	BoNT A protease inconclusive, Bead autofluor 19318
Cc1ccc(NC2=NC(c3ccccc3)n3c(nc(C)cc3=O)N2)c(C)c1 (stereo unspecified)	Bead autofluor 22223
Cc1cnc(C(=O)OC(C)C(=O)NC2CCCc3ccccc32)cn1 (stereo unspecified)	Bead autofluor inconclusive
Cc1[nH]c2ccccc2c1/C=N/NC(=O)c1cccc(Br)c1	none
O=C(O)CCCCCNC(=O)CCn1nnc2ccccc2c1=O	BoNT A protease inconclusive, Bead autofluor 21187
CCc1cc2c(=O)c(-c3nc4ccccc4n3C)c(C(C)C)oc2c(CN2CCN(C)CC2)c1O	Bead autofluor 20753
Cc1cc(NC(=O)c2cccc(S(=O)(=O)N3CCCCCC3)c2)no1	Bead autofluor 17368
COC(=O)[C@H](Cc1ccccc1)NC(=O)N1CCCCC1C (stereo partly specified)	none
Cc1ccc(S(=O)(=O)c2cc3c(=O)n4ccccc4nc3n(C)c2=N)cc1	Bead autofluor 18992
CC(C)CC(=O)NC(=S)Nc1cccc(NC(=O)c2ccccc2)c1	none
CCCCn1c(=NC(=O)c2ccc3c(c2)OCO3)c(C#N)cc2c(=O)n3cccc(C)c3nc21	BoNT A protease 63, BoNT-F LC inh 38, Anthrax LF prot 49
Cc1ccc(CNS(=O)(=O)c2ccc3c(c2)C(C)(C)C(=O)N3C)cc1	none
Cc1cccc(NC(=O)CCNC(=O)c2ccccc2Cl)n1	none
O=C(NCCN1CCN(c2ccccc2)CC1)c1cccc(Br)c1	Bead autofluor 23925
CCc1ccc(NC(=O)C/C(C)=N/NC(=O)COc2ccc(C)cc2Br)cc1	none
CN(C)/N=C/c1c(O)ccc2ccccc12	none
Cc1ccc(C(=O)NCCC(=O)Nc2ccccc2C)cc1	none
Cc1ccc(-c2nc(CSCC(=O)N3CCCC3)c(C)o2)cc1	Bead autofluor 23517
CC(C)(C)c1cc(C(=O)NCc2ccco2)ccn1	Bead autofluor 24501
CC(=O)c1cc2c(cc1NC(=O)c1ccc(C)cc1)OCCO2	none
CCOC(=O)Cc1csc(NC(=O)/C=C/c2ccc(OC)cc2)n1	none
COc1ccc(C(CNC(=O)c2ccc(S(=O)(=O)Nc3ccccc3OC)cc2)N2CCCC2)cc1 (stereo unspecified)	Bead autofluor 19637
CCOC(=O)c1nnc(-c2ccccc2)nc1NCc1ccccc1	Bead autofluor 24408
CC1(C)CC(CCC(=O)Nc2ccc(S(N)(=O)=O)cc2)C(=O)O1 (stereo unspecified)	BoNT A protease inconclusive, Bead autofluor 22673
Cc1cc(NC(=O)CN2CCN(S(=O)(=O)c3ccc(Cl)cc3)CC2)no1	Bead autofluor 19724
COc1ccc(NC(=O)CC2Oc3ccccc3NC2=O)c(OC)c1 (stereo unspecified)	none
O=C(C(c1ccccc1)c1ccccc1)N1CCC(c2nc(-c3ccccc3Cl)no2)CC1	none
CNS(=O)(=O)c1ccc(CNC[C@H]2O[C@@H](n3cnc(C(N)=O)n3)[C@H](O)[C@@H]2O)cc1	none
CC(=O)N(Nc1ccccc1)c1ccccc1	BoNT-F LC inh 35
Clc1cccc(N2CCNCC2)c1Cl	Bead autofluor 19873
CCCn1c(CN(C)Cc2ccccc2)nc2c1c(=O)n(C)c(=O)n2C	none
O=C(Cn1c(C(F)(F)F)nc2ccccc21)c1ccc(Cl)cc1	Bead autofluor 18546
O=C(Nc1ccc2c(c1)OCCO2)c1ccc(S(=O)(=O)N2CCCCC2)cc1	Bead autofluor 16458
C=CCNC(=O)c1ccccc1NC(=O)C1COc2ccccc2O1 (stereo unspecified)	none
COc1ccc(C(=O)OC(C)C(=O)NC2CCCc3ccccc32)cc1OC (stereo unspecified)	none
CCN(CC)S(=O)(=O)c1ccc(OC)c(NC(=O)C2CC(=O)N(c3ccc(C)cc3)C2)c1 (stereo unspecified)	none
COc1cc2[nH]cc(C(=O)NCc3cccs3)c(=O)c2cc1OC	Bead autofluor 17586
O=C(COC(=O)C1CCN(c2ccc(C(F)(F)F)cn2)CC1)Nc1cccc(F)c1	BoNT A protease inconclusive, BoNT-F LC inh inconclusive, Bead autofluor inconclusive, Anthrax LF prot inconclusive
O=C(CSc1ncn(-c2ccccc2)n1)Nc1nc(-c2ccccc2)cs1	BoNT A protease inconclusive, Bead autofluor 20833
